Experimental data from the supplement of paper PMC10646978.
± gives the standard deviation.

Tests used:
Settings in all cases: modulator concentration 10 µM
[1] = test system: RAW-Dual (murine macrophage reporter line); test: NF-kB reporter (SEAP) activity fold change vs agonist alone; higher = enhanced NF-kB activity
How it was run: (§1)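 Compound reached 10 μM final in each well by pin transfer, onto RAW-Dual murine macrophage reporter cells seeded at 50 000 per well in 384-well plates. After 1 hour at 37 °C, the cells were stimulated overnight with a PRR agonist. SEAP in the supernatant was read with QUANTI-Blue at 620 nm absorbance for NF-κB, and Lucia luciferase was read with QUANTI-Luc luminescence for IRF. Each signal was turned into fold change against the mean agonist-only control on the same plate, and two replicate plates were averaged with propagated errors.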

[2] = test system: RAW-Dual (murine macrophage reporter line); test: IRF reporter (Lucia luciferase) activity fold change vs agonist alone; higher = enhanced IRF activity
How it was run: as §1

[3] = test system: RAW-Dual (murine macrophage reporter line); test: viability score (confluency relative to resting cells, overnight) (fraction); higher = more viable, active = viable (0.7 or more)
How it was run: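 RAW-Dual macrophages in 384-well plates were exposed overnight to compound at 10 μM final. Confluency was imaged with IncuCyte, and two confluency masks were generated with IncuCyte software over all imaged wells. The viability score is confluency expressed relative to resting cells. Compounds were called viable if both masks exceeded 70% of resting cells.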

[4] = agonist: CpG ODN 1826 0.5 ug/mL

Compound	NF-kB reporter [1, 4]	NF-kB reporter ([1]; agonist: LPS 0.1 ug/mL)	NF-kB reporter ([1]; agonist: MPLA […])	IRF reporter ([2]; agonist: 3'3'-cGAMP 10 ug/mL)	IRF reporter ([2]; agonist: LPS 0.1 ug/mL)	IRF reporter ([2]; agonist: MPLA […])	viability score [3]
O=C(Nc1ccc([N+](=O)[O-])cc1Cl)c1cc(Cl)ccc1O [Prestw-40]	1.12 ± 0.28	0.92 ± 0.052	0.938 ± 0.068	0.873 ± 0.064	1.12 ± 0.24	0.832 ± 0.13	1.01 (active)
O=C(NCCN1CCN(c2ccc(Cl)cc2)CC1)c1cnccn1	0.974 ± 0.076	0.967 ± 0.086	1 ± 0.03	0.982 ± 0.049	1.01 ± 0.055	0.919 ± 0.097	0.998 (active)
CCNC(=O)c1ccc(CN2CCc3ccccc3C2)cc1	1.12 ± 0.09	1.13 ± 0.074	0.958 ± 0.059	0.905 ± 0.039	1.37 ± 0.29	1.04 ± 0.075	1.01 (active)
CCCCCOC(=O)COc1ccc(S(=O)(=O)c2ccc(OCC(=O)OCCCCC)cc2)cc1	0.959 ± 0.079	0.964 ± 0.094	1.12 ± 0.14	1.02 ± 0.032	1.33 ± 0.21	1.61 ± 0.25	1.03 (active)
O=C(NCC(O)Cn1ccccc1=O)c1ccc(Cl)s1 (centres undefined)	0.94 ± 0.1	0.869 ± 0.087	1.01 ± 0.087	1.02 ± 0.047	1.41 ± 0.09	1.46 ± 0.12	1 (active)
O=C(Cn1c(C(F)(F)F)nc2ccccc21)c1ccc(OC(F)F)cc1	0.916 ± 0.086	1.07 ± 0.084	0.884 ± 0.062	1.06 ± 0.061	1.3 ± 0.15	1.02 ± 0.072	1.01 (active)
CCSC1=C(C#N)C2(CCCC2)C(C#N)C(=O)N1 (centres undefined)	1.13 ± 0.18	0.964 ± 0.086	0.91 ± 0.081	0.789 ± 0.021	1.34 ± 0.2	1.42 ± 0.23	0.988 (active)
CC(=O)c1ccc(NC(=O)CSc2ccc(-c3ccc4c(c3)OCO4)nn2)cc1	0.846 ± 0.28	1.04 ± 0.096	0.981 ± 0.11	0.955 ± 0.034	1.02 ± 0.2	1.03 ± 0.11	0.99 (active)
CN1[C@@H]2CC[C@H]1C[C@@H](OC(c1ccccc1)c1ccccc1)C2.CS(=O)(=O)O	0.95 ± 0.13	1.19 ± 0.5	1.48 ± 0.23	0.438 ± 0.013	0.934 ± 0.35	1.53 ± 0.15	–
Cc1nc(SCC(=O)N2CCCCCC2)[nH]c(=O)c1C	1.15 ± 0.077	1.17 ± 0.14	0.909 ± 0.04	1 ± 0.064	1.07 ± 0.14	0.977 ± 0.3	1 (active)
CC(=O)NO	0.863 ± 0.12	0.93 ± 0.071	0.953 ± 0.053	0.834 ± 0.068	0.901 ± 0.15	0.977 ± 0.092	1 (active)
Clc1ccc(C=NN2CCN(C(c3ccccc3)c3ccccc3)CC2)cc1	1.06 ± 0.087	1.02 ± 0.087	0.928 ± 0.025	1.02 ± 0.051	1.05 ± 0.049	0.962 ± 0.1	0.996 (active)
CC12CCC3c4ccc(O)cc4CCC3C1CCC2OC(=O)CCC1CCCC1 (centres undefined)	1.02 ± 0.093	0.997 ± 0.09	0.867 ± 0.082	0.969 ± 0.03	1.15 ± 0.15	1.21 ± 0.14	0.98 (active)
CN1CCN(c2ccc(-c3cccc(NC(=O)c4ccc5ccccc5c4)c3)nn2)CC1	0.162 ± 0.0099	0.745 ± 0.15	0.301 ± 0.11	0.664 ± 0.041	1.88 ± 0.75	1.85 ± 0.26	0.171 (inactive)
N#CC(=Cc1cc(Cl)ccc1OCc1c(F)cccc1Cl)c1nn(CCO)c(N)c1C#N	1.37 ± 0.12	1.19 ± 0.072	0.806 ± 0.063	0.497 ± 0.03	0.931 ± 0.11	0.787 ± 0.049	0.164 (inactive)
CCOC(=O)C(=NNc1ccccc1[N+](=O)[O-])C(=O)CSc1ccc(C)cc1	0.697 ± 0.046	0.789 ± 0.049	0.919 ± 0.056	0.154 ± 0.0098	1.14 ± 0.083	1.14 ± 0.12	1 (active)
O=C(CCN1C(=O)c2cccc([N+](=O)[O-])c2C1=O)Nc1ccc(F)cc1	1.01 ± 0.13	1.02 ± 0.069	1.02 ± 0.035	0.875 ± 0.082	0.958 ± 0.099	1.07 ± 0.23	1 (active)
C[C@H](Oc1cc(-c2cnn(C3CCNCC3)c2)cnc1N)c1c(Cl)ccc(F)c1Cl	0.85 ± 0.069	0.896 ± 0.11	0.942 ± 0.08	1.03 ± 0.047	1.1 ± 0.23	1.17 ± 0.38	0.998 (active)
O=C(CCCN1CCC(O)(c2ccc(Cl)cc2)CC1)c1ccc(F)cc1	0.827 ± 0.13	0.893 ± 0.074	1.12 ± 0.098	1.05 ± 0.071	1.36 ± 0.092	1.38 ± 0.13	1.01 (active)
COc1cc(C(C)=O)ccc1OCCCN1CCC(c2noc3cc(F)ccc23)CC1	0.986 ± 0.15	1.17 ± 0.31	0.924 ± 0.056	0.834 ± 0.027	1.19 ± 0.2	1.12 ± 0.11	0.991 (active)
Cc1nnc(NC(=O)CSc2nc3ccccc3[nH]2)s1	1.11 ± 0.094	1.01 ± 0.073	0.954 ± 0.078	1.14 ± 0.22	1.01 ± 0.13	1.05 ± 0.2	0.995 (active)
O=C(CCC1CCCC1)Nc1cccc(F)c1	0.986 ± 0.059	1.08 ± 0.12	0.959 ± 0.029	0.999 ± 0.045	1.03 ± 0.091	1.12 ± 0.25	1 (active)
CC1(COc2ccc3c(c2)ncn3-c2ccc3cccc(N4CCC(N)CC4)c3n2)COC1	0.379 ± 0.25	0.397 ± 0.099	2.05 ± 0.24	0.0544 ± 0.0038	0.345 ± 0.037	0.339 ± 0.06	0.464 (inactive)
Cl.Cn1cc(C(=O)[C@@H]2CCc3nc[nH]c3C2)c2ccccc21	0.806 ± 0.078	0.83 ± 0.11	0.878 ± 0.027	0.906 ± 0.056	0.973 ± 0.11	1.01 ± 0.078	0.997 (active)
CCOc1ccccc1OCCOCCOc1ccc(Br)cc1Cl	0.905 ± 0.051	0.9 ± 0.13	1.22 ± 0.044	0.876 ± 0.034	0.979 ± 0.088	1.02 ± 0.12	0.992 (active)
